# According to ChEMBL document CHEMBL1961873, “Compounds: GSK PKIS; Assays: Nanosyn kinase panel” (2012):
# Where “and” joins values, the source holds several entries; their conditions need not be identical. Identical values can stand only once.
# Experiments:
# [1] = biological target: Serine/threonine-protein kinase MRCK alpha (Homo sapiens) (UniProt Q5VT25); conditions: at 0.1 µM
# [2] = biological target: Serine/threonine-protein kinase MRCK alpha (Homo sapiens) (UniProt Q5VT25); conditions: at 1 µM
# [3] = biological target: Serine/threonine-protein kinase MRCK beta (Homo sapiens) (UniProt Q9Y5S2); conditions: at 0.1 µM
# [4] = biological target: Serine/threonine-protein kinase MRCK beta (Homo sapiens) (UniProt Q9Y5S2); conditions: at 1 µM
# [5] = biological target: Ribosomal protein S6 kinase alpha-5 (Homo sapiens) (UniProt O75582); conditions: at 0.1 µM
# [6] = biological target: Ribosomal protein S6 kinase alpha-5 (Homo sapiens) (UniProt O75582); conditions: at 1 µM
# [7] = biological target: Ribosomal protein S6 kinase alpha-4 (Homo sapiens) (UniProt O75676); conditions: at 0.1 µM
# [8] = biological target: Ribosomal protein S6 kinase alpha-4 (Homo sapiens) (UniProt O75676); conditions: at 1 µM
# [9] = biological target: Ribosomal protein S6 kinase beta-1 (Homo sapiens) (UniProt P23443); conditions: at 0.1 µM
# [10] = biological target: Ribosomal protein S6 kinase beta-1 (Homo sapiens) (UniProt P23443); conditions: at 1 µM
# Serine/threonine-protein kinase MRCK alpha (Homo sapiens), sequence (Q5VT25 whole entry): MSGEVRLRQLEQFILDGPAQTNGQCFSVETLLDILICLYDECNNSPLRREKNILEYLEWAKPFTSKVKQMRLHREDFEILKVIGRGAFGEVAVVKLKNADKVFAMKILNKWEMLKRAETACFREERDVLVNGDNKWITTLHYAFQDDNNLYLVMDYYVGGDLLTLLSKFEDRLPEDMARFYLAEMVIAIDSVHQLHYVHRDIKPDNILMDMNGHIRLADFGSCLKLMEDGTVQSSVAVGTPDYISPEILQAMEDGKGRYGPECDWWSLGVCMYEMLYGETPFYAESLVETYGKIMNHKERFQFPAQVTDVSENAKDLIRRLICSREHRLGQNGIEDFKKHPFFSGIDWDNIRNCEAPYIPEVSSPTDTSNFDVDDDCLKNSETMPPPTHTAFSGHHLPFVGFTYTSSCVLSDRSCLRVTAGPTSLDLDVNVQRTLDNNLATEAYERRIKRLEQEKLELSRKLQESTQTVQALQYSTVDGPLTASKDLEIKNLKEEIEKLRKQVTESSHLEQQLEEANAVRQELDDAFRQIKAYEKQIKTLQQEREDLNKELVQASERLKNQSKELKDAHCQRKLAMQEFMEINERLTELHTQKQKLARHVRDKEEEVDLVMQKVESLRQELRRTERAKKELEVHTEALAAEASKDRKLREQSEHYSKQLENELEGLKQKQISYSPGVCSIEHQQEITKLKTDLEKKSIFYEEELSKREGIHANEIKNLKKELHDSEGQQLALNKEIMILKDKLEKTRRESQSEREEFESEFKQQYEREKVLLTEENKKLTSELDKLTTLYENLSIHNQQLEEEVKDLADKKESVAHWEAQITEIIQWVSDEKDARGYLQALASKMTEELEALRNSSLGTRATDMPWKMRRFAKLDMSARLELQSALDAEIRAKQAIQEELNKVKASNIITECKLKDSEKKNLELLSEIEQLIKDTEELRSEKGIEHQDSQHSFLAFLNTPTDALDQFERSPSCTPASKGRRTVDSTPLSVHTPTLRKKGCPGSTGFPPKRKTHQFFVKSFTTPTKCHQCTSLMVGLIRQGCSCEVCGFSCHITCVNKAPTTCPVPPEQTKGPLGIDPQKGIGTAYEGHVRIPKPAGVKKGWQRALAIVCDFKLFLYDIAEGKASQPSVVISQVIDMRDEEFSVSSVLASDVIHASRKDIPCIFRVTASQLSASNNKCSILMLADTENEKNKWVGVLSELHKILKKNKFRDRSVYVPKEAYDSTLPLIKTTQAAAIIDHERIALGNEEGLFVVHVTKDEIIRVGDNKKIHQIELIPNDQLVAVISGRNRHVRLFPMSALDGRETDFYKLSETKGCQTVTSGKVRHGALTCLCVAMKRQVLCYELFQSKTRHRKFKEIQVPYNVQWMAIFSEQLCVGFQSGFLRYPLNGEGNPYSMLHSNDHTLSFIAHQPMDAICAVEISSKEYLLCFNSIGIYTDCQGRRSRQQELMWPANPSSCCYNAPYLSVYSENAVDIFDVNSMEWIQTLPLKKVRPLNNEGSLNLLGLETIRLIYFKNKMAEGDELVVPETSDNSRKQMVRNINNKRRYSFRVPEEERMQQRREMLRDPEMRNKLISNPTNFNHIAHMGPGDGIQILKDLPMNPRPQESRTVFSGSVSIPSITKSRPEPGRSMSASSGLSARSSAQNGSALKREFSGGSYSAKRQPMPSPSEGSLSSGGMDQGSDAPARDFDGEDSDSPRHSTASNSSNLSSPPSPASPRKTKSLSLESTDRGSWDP
# Ribosomal protein S6 kinase beta-1 (Homo sapiens), sequence (P23443 whole entry, looked up): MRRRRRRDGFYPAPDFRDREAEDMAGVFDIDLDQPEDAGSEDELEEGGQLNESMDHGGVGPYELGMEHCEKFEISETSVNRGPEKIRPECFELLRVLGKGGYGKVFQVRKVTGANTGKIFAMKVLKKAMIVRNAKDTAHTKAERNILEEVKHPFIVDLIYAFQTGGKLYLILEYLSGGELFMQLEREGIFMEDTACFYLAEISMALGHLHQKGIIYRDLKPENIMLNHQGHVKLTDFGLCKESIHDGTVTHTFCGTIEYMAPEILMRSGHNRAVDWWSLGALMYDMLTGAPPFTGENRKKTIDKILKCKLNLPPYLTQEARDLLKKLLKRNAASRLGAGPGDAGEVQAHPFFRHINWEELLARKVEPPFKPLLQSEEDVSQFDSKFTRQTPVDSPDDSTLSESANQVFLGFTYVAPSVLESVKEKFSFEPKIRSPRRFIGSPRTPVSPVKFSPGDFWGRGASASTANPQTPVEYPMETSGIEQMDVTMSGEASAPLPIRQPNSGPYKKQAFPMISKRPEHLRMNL
# Serine/threonine-protein kinase MRCK beta (Homo sapiens), sequence (Q9Y5S2 whole entry): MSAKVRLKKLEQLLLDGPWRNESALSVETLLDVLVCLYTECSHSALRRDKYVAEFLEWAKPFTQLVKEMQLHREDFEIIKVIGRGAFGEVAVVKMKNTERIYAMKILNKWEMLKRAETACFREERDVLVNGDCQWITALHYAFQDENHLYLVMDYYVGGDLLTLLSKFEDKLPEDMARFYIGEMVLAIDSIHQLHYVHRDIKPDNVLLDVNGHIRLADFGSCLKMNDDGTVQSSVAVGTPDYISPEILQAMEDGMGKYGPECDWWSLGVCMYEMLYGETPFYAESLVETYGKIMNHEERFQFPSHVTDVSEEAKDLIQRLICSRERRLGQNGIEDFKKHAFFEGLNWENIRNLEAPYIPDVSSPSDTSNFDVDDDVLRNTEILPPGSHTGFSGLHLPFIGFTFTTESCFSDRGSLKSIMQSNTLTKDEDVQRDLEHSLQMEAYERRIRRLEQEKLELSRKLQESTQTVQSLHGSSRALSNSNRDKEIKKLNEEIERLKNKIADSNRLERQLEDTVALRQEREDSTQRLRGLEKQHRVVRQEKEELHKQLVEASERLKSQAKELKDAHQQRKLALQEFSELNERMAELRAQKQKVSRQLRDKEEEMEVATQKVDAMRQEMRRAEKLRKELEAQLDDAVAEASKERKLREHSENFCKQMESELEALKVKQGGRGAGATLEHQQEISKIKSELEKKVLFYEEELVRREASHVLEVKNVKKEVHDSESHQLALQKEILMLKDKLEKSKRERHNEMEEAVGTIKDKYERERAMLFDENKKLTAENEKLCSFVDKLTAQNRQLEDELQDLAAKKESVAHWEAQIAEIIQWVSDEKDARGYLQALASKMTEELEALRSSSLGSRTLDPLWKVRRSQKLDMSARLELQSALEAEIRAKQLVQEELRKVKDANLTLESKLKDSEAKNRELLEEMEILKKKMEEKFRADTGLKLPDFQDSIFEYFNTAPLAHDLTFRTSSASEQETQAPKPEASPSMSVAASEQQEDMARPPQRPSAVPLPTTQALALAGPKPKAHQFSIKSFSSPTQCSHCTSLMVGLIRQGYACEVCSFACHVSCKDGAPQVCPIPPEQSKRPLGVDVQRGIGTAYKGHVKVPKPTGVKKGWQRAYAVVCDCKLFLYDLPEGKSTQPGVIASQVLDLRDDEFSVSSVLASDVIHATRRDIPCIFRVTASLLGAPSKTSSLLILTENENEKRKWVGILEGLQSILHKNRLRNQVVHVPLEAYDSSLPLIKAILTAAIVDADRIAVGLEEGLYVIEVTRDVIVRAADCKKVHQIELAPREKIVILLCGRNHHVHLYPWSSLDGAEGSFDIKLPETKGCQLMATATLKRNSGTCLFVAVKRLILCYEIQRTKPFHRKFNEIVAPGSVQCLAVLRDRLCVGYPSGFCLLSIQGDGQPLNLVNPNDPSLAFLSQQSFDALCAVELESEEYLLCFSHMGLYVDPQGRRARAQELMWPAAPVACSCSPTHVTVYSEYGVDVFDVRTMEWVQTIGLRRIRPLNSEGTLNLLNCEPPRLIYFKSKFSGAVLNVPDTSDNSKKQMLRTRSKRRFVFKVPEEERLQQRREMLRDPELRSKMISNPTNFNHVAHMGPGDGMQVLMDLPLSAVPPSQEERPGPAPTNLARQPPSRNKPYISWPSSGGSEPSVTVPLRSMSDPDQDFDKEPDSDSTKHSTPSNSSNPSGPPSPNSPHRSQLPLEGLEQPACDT
# Ribosomal protein S6 kinase alpha-4 (Homo sapiens), sequence (O75676 whole entry, looked up): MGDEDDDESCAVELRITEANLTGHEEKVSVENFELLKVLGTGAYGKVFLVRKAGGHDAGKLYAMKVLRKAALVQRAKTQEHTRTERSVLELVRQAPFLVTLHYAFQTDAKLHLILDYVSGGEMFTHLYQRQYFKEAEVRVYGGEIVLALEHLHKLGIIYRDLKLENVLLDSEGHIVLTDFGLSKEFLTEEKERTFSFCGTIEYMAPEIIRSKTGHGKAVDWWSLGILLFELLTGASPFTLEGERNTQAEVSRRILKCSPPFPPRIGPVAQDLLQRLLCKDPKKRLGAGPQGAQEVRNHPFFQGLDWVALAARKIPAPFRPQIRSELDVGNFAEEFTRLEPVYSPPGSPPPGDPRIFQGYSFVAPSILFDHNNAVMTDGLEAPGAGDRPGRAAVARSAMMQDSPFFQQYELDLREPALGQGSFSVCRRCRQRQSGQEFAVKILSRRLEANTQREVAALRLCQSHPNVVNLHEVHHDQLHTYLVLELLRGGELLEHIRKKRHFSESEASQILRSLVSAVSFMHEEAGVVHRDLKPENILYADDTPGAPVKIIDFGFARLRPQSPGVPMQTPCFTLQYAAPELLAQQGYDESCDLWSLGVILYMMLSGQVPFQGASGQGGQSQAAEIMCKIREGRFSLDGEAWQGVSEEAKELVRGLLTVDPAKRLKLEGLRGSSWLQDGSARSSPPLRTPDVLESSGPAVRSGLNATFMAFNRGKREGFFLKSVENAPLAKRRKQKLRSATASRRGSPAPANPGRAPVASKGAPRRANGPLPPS
SMILES,inhibition [1],inhibition [2],inhibition [3],inhibition [4],inhibition [5],inhibition [6],inhibition [7],inhibition [8],inhibition [9],inhibition [10]
Cn1c(-c2nonc2N)nc2cnccc21,1.33%,10.3%,3.02%,14.4%,32.7%,72.4%,7.86%,39.6%,19.8%,66.6%
c1ccc(-c2n[nH]cc2-c2ccnc(-c3ccc(OCCn4ccnc4)cc3)c2)nc1,-0.22%,-0.54%,1.02%,2.11%,-4.46%,-0.29%,0.76%,3.98%,0.32%,0.33%
Cc1ccc(-c2cc3c(NC(=O)C4CC4)ncnc3o2)cc1,-0.24%,0.37%,1.15%,1.58%,3.67%,3.15%,2.15%,4.27%,2.29%,1.52%
CNC(=O)c1ncccc1Nc1nc(Nc2cc3c(cc2OC)CCCN3C(=O)CN(C)C)nc2[nH]ccc12,-0.11%,2.88%,1.2%,2.41%,3.81%,3.98%,2.93%,5.8%,2.79%,3.62%
CC1=C(C(=O)Nc2ccc3[nH]ncc3c2)C(c2ccc(F)cc2)N=C(c2ccc(C(F)(F)F)nc2)N1 (stereo not given),-0.15%,0.82%,-0.07%,4.54%,3.51%,19.2%,2.12%,14.9%,1.03%,7.4%
Fc1cccc(COc2ccc(Nc3ncncc3C#Cc3ccccc3)cc2Cl)c1,-0.09%,2.32%,-0.25%,0.29%,3.88%,4.33%,2.46%,4.37%,1.71%,2.17%
O=C1Nc2ccccc2/C1=C1\CCc2cc(O)ccc21,0.14%,0.38%,1.68%,1.65%,1.96%,10.1%,16.3%,56.7%,2.81%,11.6%
NS(=O)(=O)c1cccc(N/C=C2\C(=O)Nc3ccccc32)c1,0.02%,0.03%,0.57%,2.14%,10.2%,14.8%,2.95%,18.6%,2.13%,8%
Cc1cc(O)cc(C)c1/C=C/c1cncc(C(=O)OC(C)(C)C)c1,0.35%,1.93%,1.45%,2.65%,1.89%,3.7%,1.86%,3.1%,0.44%,0.31%
CC1(C)CC(n2cnc(-c3ccc(F)cc3)c2-c2ccnc(N)n2)CC(C)(C)N1,0.39%,-0.52%,0.89%,1.72%,-2.87%,-2.36%,2.08%,3.62%,1.01%,0.28%
CCS(=O)(=O)c1ccc(OC)c(Nc2ncc(-c3cccc(C(C)=O)c3)o2)c1,-0.63%,3.28%,-1.42%,-0.03%,2.8%,4.68%,0.6%,2.7%,1.32%,2.57%
COc1ccc(Nc2ncc(-c3ccccc3)o2)cc1OC,0.45%,2.02%,0.74%,1.74%,0.37%,1.73%,1.03%,4.59%,1.51%,2.28%
CS(=O)(=O)CCNCc1ccc(-c2ccc3ncnc(Nc4ccc(OCc5ccccc5)cc4)c3c2)o1,-0.82%,-2.61%,0.05%,1.22%,1.86%,0.66%,3.06%,2.56%,1.52%,2.62%
CN1CCN(Cc2ccc(-c3cc4ncnc(Nc5ccc(OCc6cccc(F)c6)c(Cl)c5)c4s3)o2)CC1,-1.39% and -0.36%,-3.23% and 2%,-0.68% and -0.01%,-1.28% and -0.15%,7.37% and 3.64%,6.3% and 5.71%,1.66% and 2.85%,1.25% and 4.7%,0.39% and 0.55%,1.79% and 5.31%
NC(=O)c1ccc2c(-c3ccnc(NCCCO)n3)c(-c3ccc(F)cc3)nn2c1,0.04%,2.55%,0.29%,2.28%,11.4%,8.01%,1.44%,2.05%,1.72%,1.46%
COc1cc(N2CCN(C(C)C)CC2)ccc1Nc1nc(Nc2cccc3ncccc23)c2cc[nH]c2n1,-0.06%,4.44%,0.85%,4.14%,0.1%,1.16%,1.01%,2.7%,0.36%,2.23%
